# Measurements as given in ChEMBL document CHEMBL4513216, “Probing the Open Global Health Chemical Diversity Library for Multistage-Active Starting Points for Next-Generation Antimalarials” (ACS Infect Dis, 2020).
# About 2,100 (3.2%) of roughly 65,000 compounds showed an effect of 50% or more. The median lay at about -52%. The entries come from a sample that favours strong results as a whole.
# System: Plasmodium falciparum
# Experiment: Screen against P. falciparum Asexual Blood Stage (ABS), at 5uM
# Assay type: functional, Dd2
# Settings: tested at 5 uM
row,SMILES,INHIBITION [%]
1,Cc1nn(C)c(C)c1C(C(=O)O)N1CC=C(c2ccccc2)CC1 (centres undefined),-74.2
2,CCc1nc(CN2CCN(C(=O)Cc3c(C)noc3C)CC2)cs1,-46.1
3,Cc1cccc(CN2CCC23CCCNC3)n1 (centres undefined),12
4,CC1C(=O)Nc2cccnc2N1S(=O)(=O)c1ccc(C#N)c(Cl)c1 (centres undefined),-88.9
5,NCC1(c2cccc(C(F)(F)F)c2)CCOCC1,69.9
6,CN1CCC(c2cncc(N(C)C)n2)CC1,-19
7,O=S1(=O)NCC2(CCN(Cc3ccc(Cl)s3)C2)Oc2ncccc21 (centres undefined),-56.7
8,N#CC1(c2ccccc2)CCN(C(=O)C2CCCN(CC(N)=O)C2)CC1 (centres undefined),-116
9,COc1ccc(OC)c(CNCc2ccnc(N3CCCCC3)c2)c1,75.8
10,c1cc(CN2CCCC23CCCN(Cc2ccoc2)C3)ccn1 (centres undefined),-105
11,Clc1ccccc1CCN1CCN(c2ccc3nncn3n2)CC1,74.9
12,CO[C@@H]1CCN(Cc2ccccn2)[C@@H]2CN(Cc3ccco3)C[C@@H]21,81.6
13,CC(C)c1nccc([C@H]2C[C@@H]3CCN(Cc4ccco4)C[C@H]3O2)n1,-19.7
14,CC(C)(NCc1cccc(O)c1)c1ccc2c(c1)OCO2,88.9
15,Cc1noc(C)c1CN1C[C@H](OCC2CC2)[C@H]2OCCC[C@H]21,-58
16,CN(CCOCC1CC1)C(=O)Nc1ccc(C#N)c(Cl)c1,-115
17,Cc1cccc(CN2C[C@H](NS(C)(=O)=O)[C@@H]3OCCC[C@@H]32)n1,-121
18,CCN1C(=O)C2(CCN(CCN(C)C)CC2)c2ccccc21,-56.2
19,O=C(CN1CCCC(c2ccn[nH]2)C1)Nc1nc2c(s1)CCCC2 (centres undefined),86.1
20,COc1ccc2c(c1)c(C(=O)Nc1nnn[nH]1)cn2C,10.8
21,O=c1c2ccccc2cnn1Cc1cncn1C1CC1,-100
22,Cc1noc(C)c1CN1CCCC2(CCN(C(=O)NC3CC3)C2)C1 (centres undefined),-183
23,Cc1noc(C)c1CN(C)C(=O)C1CCCCN1CC(C)C (centres undefined),21.5
24,Cc1ccsc1CN(Cc1cccnc1)C1CC(C)(C)NC(C)(C)C1,81.4
25,O=C(Nc1ccc(Cn2cccn2)cc1)N1CCC2(CC1)OCCO2,-153
26,CCCN1CCN(C(=O)c2cnccc2C)[C@H]2CS(=O)(=O)C[C@H]21,-12.9

row,SMILES,INHIBITION [%]
1,c1ccc(Oc2cccc(OC34CCCN(CC3)C4)c2)cc1 (centres undefined),76.9
2,O=C(C1CCN(S(=O)(=O)N2CCCC2)CC1)N1CCC2(CC1)OCCO2,-133
3,c1ccc(CO[C@@H]2C[C@H]3CN(c4ncccn4)CCN3C2)nc1,-38.6
4,CCS(=O)(=O)NC[C@]12COC[C@H]1CN(Cc1cccnc1)C2,-97.3
5,CN(C)C(=O)[C@@H]1CC[C@@H]2[C@@H](CCN2Cc2ccccn2)O1,-97.6
6,Cc1cn2nc(N3CCCC3CC(C)(C)C)sc2n1 (centres undefined),71.6
7,O=C1NC2(CCCCC2)c2nnnn2-c2ccc(Br)cc21,-67.2
8,O=C1N(Cc2cccc(F)c2)CCC12CCCNC2 (centres undefined),-20.3
9,COCCN1CCN(Cc2ccoc2)Cc2cccnc21,21
10,CC(C)c1nccc([C@@H]2C[C@@H]3CCN(Cc4ccoc4)C[C@H]3O2)n1,-35
11,COc1cc(C2SCC(=O)Nc3[nH]ncc32)cc2c1OCO2 (centres undefined),-86.5
12,CN1CCC2(CC1)C(=O)N(C)c1ccc(F)cc12,-95.4
13,CN1CCCC(c2cncc(-c3cccc(C(F)(F)F)c3)n2)C1 (centres undefined),77.3
14,NCC1CCN(C2CCN(c3ccc(-c4ccco4)cc3)CC2)C1 (centres undefined),91
15,Cc1noc(C)c1CN1CC[C@@H]2O[C@@H](COCC(C)C)CC[C@@H]21,-49.5
16,NCC1(c2cccc(C(F)(F)F)c2)CCC1,26.1
17,OC[C@@H]1[C@@H](c2ccccc2)CN2CCN(c3ccccn3)C[C@H]12,-63.3
18,CN(C)CC(=O)N1CCC2(CCc3cc(-c4cccnc4)ccc32)CC1,80.1
19,COc1ccc(Cl)cc1CC(=O)N1CCN(CC(C)O)CC1 (centres undefined),-132
20,CC(C)C(NC(=O)c1ccccc1F)C(=O)N1CCC2(CC1)OCCO2 (centres undefined),-65.9
21,O=C(C1CCCC1)N1CCO[C@@H]2CNC[C@@H]21,8.33
22,CS(=O)(=O)N[C@@H]1CN(Cc2ccncc2)C[C@@H]2CCCO[C@@H]21,-73
23,Cc1cc(N2CCCC2c2cccnc2)nc(C)n1 (centres undefined),-10.2
24,N#Cc1cnc2ccccc2c1N1CCNCC1,-3.53
25,COc1ccc(CNC(C)c2ccccc2Cl)c(OC)c1OC (centres undefined),75.6
26,Cc1cnn(CCNCc2nccn2Cc2ccccc2)c1,83

row,SMILES,INHIBITION [%]
1,Cc1cc2c(c(-c3c[nH]c(C)n3)c1)OC(CN)C2 (centres undefined),80.1
2,CCCc1nc(N(C)CCN2CCCCCC2)c2cnn(C)c2n1,92.9
3,CC(C)c1cc(CN2CCN(c3cccnc3)CC2)n(C)n1,-52.7
4,Cc1cc(CC(=O)N2CCN(CC(C)C)[C@@H]3CS(=O)(=O)C[C@@H]32)ccc1F,-48.2
5,CC[C@H]1CN2CC[C@H]1C[C@@H]2CNCc1ccc(OC)cc1,7
6,CN(C)C(=O)CN1CCN(c2ncccn2)[C@@H]2CS(=O)(=O)C[C@@H]21,-100
7,CC(=O)N1C[C@H]2CNC[C@@]2(C(=O)NCCNc2ccncc2C)C1,-37
8,CC(C)(CNc1ccc(C#N)c(C(F)(F)F)c1)C(N)=O,-66.3
9,Cn1cc(CN2CCCC(CCc3ccc(F)c(F)c3)C2)cn1 (centres undefined),71.2
10,CS(=O)(=O)NCC1CCCN(Cc2ccccc2F)C1 (centres undefined),89.2
11,CC(N)Cc1ccccc1Sc1ccc(O)cc1 (centres undefined),72.4
12,O=C(c1csc(-c2ncccn2)n1)N1CCN2CCCCC2C1 (centres undefined),-32.7
13,c1ccc(OCC2C[C@@H]3[C@@H](C2)OCCN3CC2CCOCC2)nc1 (some centres undefined),-60.7
14,COc1ccc(OC)c(C2SCC(=O)Nc3n[nH]cc32)c1 (centres undefined),-130
15,COc1ccc(Cl)cc1CNCCCn1ccnc1,82.3
16,CCOc1cccc(CN2CCCC(Nc3ccc(F)cc3)C2)c1O (centres undefined),86.3
17,CN1CCC2(Cc3ccccc3NC2=O)C1 (centres undefined),8.23
18,O=C1[C@@H]2CCN(Cc3ccoc3)C[C@@H]2OCCN1c1cccnc1,23.5
19,CCCC1CCCN(Cc2csc(-c3ncccn3)n2)CC1 (centres undefined),74.9
20,Cc1noc([C@]23COC[C@H]2CN(C(C)C)C3)n1,-38.3
21,Oc1ccc(Cl)cc1CNCc1ccccc1Cl,76.4
22,O=C([C@H]1C[C@H]2OCC[C@H]2N(Cc2ccccn2)C1)N1CCCCO1,-88.5
23,Cc1n[nH]c(C)c1CC(=O)N1CCN(C)C2(CCNC(=O)CC2)C1 (centres undefined),-115
24,CNc1ncccc1CN1CCN2CCN(C)CC2C1 (centres undefined),-92.1
25,CC(=O)N1CCCC(c2ccc(N3CCN(C)CC3)cn2)C1 (centres undefined),-0.837
26,NCC1(c2cccc(Br)c2)CCOCC1,79.5

row,SMILES,INHIBITION [%]
1,Cc1cc(N2CCCC(c3[nH]ncc3Cc3ccccc3)C2)nc(N)n1 (centres undefined),73.6
2,CCOCCN(C)C(=O)Nc1cccc2c1CCN(CC)C2,-88.7
3,CCS(=O)(=O)c1nnc([C@@H](N)Cc2ccccc2)o1,-131
4,NCC1Cc2cccc(-c3ccc(O)c(F)c3)c2O1 (centres undefined),82.9
5,CCNC(=O)NC(=O)CNC1(c2noc(C)n2)CCCCC1,-46.9
6,Cc1cc(C(F)(F)F)nc(N2CCN3CCCC3C2)n1 (centres undefined),-144
7,CN(C)[C@@H]1CN(C(=O)Cc2cccc(F)c2)[C@@H]2CCCO[C@H]12,24.8
8,CN1CCC(N2CCOC3(CCCC3)C2)C1=O (centres undefined),-26.7
9,Cc1ccccc1CN(CCN(C)C)Cc1ccc(S(C)(=O)=O)cc1,80.4
10,COCC(=O)NC[C@H]1C[C@@H]2CCN1C[C@@H]2CN(C)c1ccccc1,-64.8
11,CC(Cn1cccn1)NCc1csc(-c2cccs2)n1 (centres undefined),-268
12,c1ccc(OC[C@@H]2CCC[C@@]23CNCCO3)nc1,66.9
13,O=C(COc1coc(CN2CCCC2)cc1=O)Nc1cc(Cl)ccc1Cl,80.6
14,COc1ccc(F)c(CN2CCCC(O)(CNC3CCCCC3)C2=O)c1 (centres undefined),70.3
15,COc1cc(CNC(C)Cn2cccn2)cc2c1OCCO2 (centres undefined),-31
16,CCC(O)CN1CCN(C(=O)Cc2ccc(OC)cc2OC)CC1 (centres undefined),-2.14
17,Cn1cc(CN2C[C@@H]3[C@@H](C2)OCC(=O)N3Cc2ccncc2)cn1,-72.9
18,OC[C@H]1CN2CCN(c3ccccn3)C[C@@H]2[C@@H]1c1ccccc1,-11.3
19,COC(=O)C(C)(C)NC(=O)c1cnc(Cc2ccc(F)cc2)s1,75.4
20,Cc1cnc(N2CCc3c(cnc(C)c3C(=O)O)C2)nc1,-89.7
21,COc1ccc(CNC(C)Cn2cccn2)cc1OC (centres undefined),-66.8
22,COCC(=O)NC[C@H]1C[C@@H]2CCN1C[C@@H]2CN1CCc2ccccc2C1,-27.5
23,CCc1nnc(NC(=O)CCN2CC=C(c3cnn(C)c3)CC2)s1,-25.3
24,c1cc(CN2CCO[C@H]3[C@H](OCC4CCCC4)CC[C@@H]32)ccn1,-71.1
25,Cc1cccc(CN2CC3C[C@]3(NC(=O)c3cccc(F)c3)C2)n1 (some centres undefined),-65.9
26,COc1cc(CN2CCCC(Nc3cccc(F)c3)C2)cc(Cl)c1O (centres undefined),91.7
